# Shiga inhibitor: blocks Shiga toxin action in Vero cells. Vero cells, Shiga toxin protein synthesis inhibition reporter. actives 9.2% (n = 290,000). AID 2315. inhibition, % at 38.7 µM; in the data active = inhibition mostly above about 28%, no sharp cut-off; inactive = mostly below about 43%
# Cycloheximide cs: counter-screen hit for Shiga toxin inhibitors, cycloheximide | cell reporter, cycloheximide protein synthesis inhibition counterscreen | max response, % | actives 12% (n = 300,000); in the data active = max response mostly above about 13%, no sharp cut-off; inactive = mostly below about 14%; note: read at 38.3 µM for the half of the compounds with a filed dose
# Pf growth 96h: P. falciparum growth inhibition at 96 hours. P. falciparum luciferase reporter growth, 96 h. Potency, µM (top dose mostly 28.7 µM), most hits filed as inhibitors. actives 6.9% (n = 320,000). AID 504834
#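 P. falciparum expressing integrated firefly luciferase, in erythrocytes at 2% hematocrit, 0.05% parasitemia, incubated with compounds 96 h at 37 C, 5% CO2. Growth inhibition read as loss of luminescence; two-generation exposure targets delayed-death apicoplast inhibitors.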
# Pf growth 48h: P. falciparum growth inhibition at 48 hours (one generation). actives 5.9% (n = 310,000). P. falciparum luciferase growth in erythrocytes, 48 h. Potency, µM (top dose mostly 28.7 µM), usual class: inhibitors. AID 504832
#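 Read-out is firefly luciferase luminescence from an integrated reporter in P. falciparum, so falling signal marks reduced parasite growth. Infected erythrocytes were at 2% hematocrit and 0.1% parasitemia (final) in Albumax-supplemented RPMI 1640.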
# NS1 function inh: inhibitors of influenza NS1 protein function. actives 0.4% (n = 270,000). Potency, µM (doses to about 46.1 µM). AID 2326; calls by dose curve; note: actives are rising curves; nearly all actives have a fitted effect of over 50% in size
#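 Growth recovery, yeast-based: influenza A NS1 expressed in S. cerevisiae causes slow growth, and suppressors are detected by OD600. The parent strain without NS1 is used as positive control.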
# Sm TGR block: blocks Schistosoma mansoni thioredoxin glutathione reductase; Q962Y6; purified TGR, DTNB reduction, TNB absorbance 405 nm; Potency, µM (highest dose often 114 µM), hits mostly inhibitors; actives 3% (n = 360,000); AID 485364; note: nearly all actives have a fitted effect of over 60% in size
#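 TGR 20 nM + NADPH 100 uM (dispensed conc.), cpd preinc 15 min RT; start with NADPH (500 uM addition) then DTNB (15 mM addition). Kinetic TNB absorbance, 405 nm filter. Four-parameter Hill fit across titration.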
# Numbers stand for hits; 0 = inactive; ? = inconclusive; - = no result shown; ! = not confirmed by another sample; [ ] = dose if it differs, or a comment. The list is not random: actives were taken first. Their share in the collection is about 21%. Unless noted, calls come from the whole dose curve; as a rule, active = well fitted curve in the direction sought with a large enough effect; inconclusive = small, poorly fitted or top-dose-only effect, or another doubt; inactive = no such curve, though single readings can be large; an effect the other way counts as inactive or inconclusive.
SMILES,Shiga inhibitor,Cycloheximide cs,Pf growth 96h,Pf growth 48h,NS1 function inh,Sm TGR block
O=C(/C=C/c1ccco1)N/C(=C\c1ccccc1)C(=O)NCCc1nc2ccccc2[nH]1,37.0,0,0,0,0,50.1µM
O=C(Nc1ccc(Br)c2ccccc12)c1ccc2ccccc2c1O,44.4,21.6,9.28µM,11.7µM,0,?
Cc1cccc(CSc2ccc3nnc(CCNS(=O)(=O)c4ccccc4)n3n2)c1,-,-,-,-,-,0
COc1ccc(N2CCN(c3nc4ccccc4n4c(C)nnc34)CC2)cc1,-,-,-,-,-,0
COC(=O)c1cn(CCOc2ccccc2F)c2ccccc12,71,40,0,-,0,0
Cc1ccsc1/C=N/NC(=O)c1nnn(-c2nonc2N)c1CN(C)c1ccccc1,0,0,0,0,0,0
CC1CCc2c(sc(NC(=O)c3cc4nc(-c5ccc(Cl)cc5)cc(C(F)(F)F)n4n3)c2C#N)C1 (centres undefined),-,-,-,-,-,0
CC(=O)c1ccc(NC(=O)c2cccs2)cc1,125,54,0,-,0,0
Cc1ccc(-c2nc3sccn3c2Nc2ccc(C)c(C)c2)cc1,-,-,-,-,-,0
O=C(Nc1ccc2c(c1)OCCO2)c1cccc(Br)c1,43,38,0,0,0,0
Cc1ccc(-c2c(C(=O)N3CCN(c4cccc(C)c4)C(C)C3)oc(=O)c3ccccc23)cc1 (centres undefined),-,-,-,-,-,0
CC1CCc2c(sc(NC(=O)c3nc4ncccn4n3)c2C#N)C1 (centres undefined),0,0,0,0,?,0
Cc1ccc(NCc2nc(SCC(=O)Nc3ccccc3)n[nH]2)cc1,0,0,0,0,0,0
Cc1ccccc1N=C1NC(=O)/C(=C/c2cccnc2)S1,0,0,?,?,0,0
CN(C)C(=O)CSc1ncccc1-c1nc2ccccc2[nH]1,0,0,0,0,0,0
CCS(=O)(=O)c1ncc(Cl)c(C(=O)N2CCN(c3ccc(OC)cc3)CC2)n1,-,-,-,-,-,35µM
Cc1cc(NCCCN2CCOCC2)n2ncc(-c3ccccc3)c2n1,77.8,55.8,?,0,0,0
CC/C(=N\NC(=O)c1cc(C2CC2)[nH]n1)c1ccccc1,68.6,15.4,0,0,0,0
CCOC(=O)C1CCCN(C(=O)c2ccc3c(c2)N(Cc2ccccc2)C(=O)c2ccccc2S3(=O)=O)C1 (centres undefined),-,-,-,-,-,0
Cc1ccc2c(C)c(C(=O)N(Cc3ccc(N(C)C)cc3)C3CCS(=O)(=O)C3)oc2c1 (centres undefined),0,0,?,?,0,0
CCN(CC)CC(=O)Nc1ccc2c(c1)N(C(=O)CN(CC)CC)c1ccccc1CC2,0,0,-,10µM,0,0
Cc1sc2ncnc(N3CCC(C(=O)Nc4ccc(C#N)c(Cl)c4)CC3)c2c1C,-,-,12µM,?,-,0
COc1cc(Cl)ccc1OCc1cc(C(=O)N(C)Cc2cccc3cnccc23)no1,70,61,0,?,0,?
Cc1ncc(/C=C2\C(=O)Nc3ccccc32)[nH]1,40,26,?,0,0,0
O=C(Cc1ccccc1[N+](=O)[O-])N1CCN(c2ccccc2F)CC1,0,12.3,0,0,0,0
SMILES,Shiga inhibitor,Cycloheximide cs,Pf growth 96h,Pf growth 48h,NS1 function inh,Sm TGR block
NC(CCC(=O)O)C12CC3CC(CC(C3)C1)C2 (centres undefined),0,0,0,0,0,0
CC(=O)c1cccc(S(=O)(=O)NC2CC2)c1,0,0,0,0,0,?
O=C(CCc1ccccc1)NC(NC(=S)Nc1ccc(Br)cc1)C(Cl)(Cl)Cl (centres undefined),0,0,-,?,0,0
Cc1ccccc1C(=O)NC1CCCCCCC1,38.6,34.3,0,0,0,0
Cc1ccc(S(=O)(=O)N(CC(O)Cn2c3ccccc3c3ccccc32)c2cccc(C(N)=O)c2)cc1 (centres undefined),-,-,-,-,-,0
Cc1cc(=O)n2[nH]c(-c3ccc(F)cc3)cc2n1,51.0,25.0,0,0,0,0
COc1ccc(N2C(=O)/C(=C/c3cccs3)C(=O)NC2=S)cc1,0,0,0,0,0,35µM
O=C(NCc1cc2ccccc2[nH]1)c1ccccc1F,-,37.7,?,0,0,0
CCOc1ccc(NC(=O)N[C@@H](Cc2ccccc2)C(=O)O)cc1,0,0,0,0,0,0
C/C(=N\Nc1ccc(F)cc1)c1ccncc1,0,24.1,0,0,0,0
CCOC(=O)c1ccc(-n2c(CN3CCC(O)CC3)nc3ccc([N+](=O)[O-])cc3c2=O)cc1,0,0,0,?,0,12.6µM
Fc1cccc(/C=N/Nc2cc(N3CCOCC3)ncn2)c1,25,23,2.3µM,0,0,0
COc1ccc(CNC(=S)Nc2cc(C)cc(C)c2)cc1,0,0,?,?,0,0
COc1ccc(CN2CCCC(CNC(=O)c3ccc(F)cc3)C2)c(C)c1C (centres undefined),0,0,10.4µM,0,0,0
O=C(CSc1ncn[nH]1)Nc1nc(-c2ccccc2)cs1,0,0,?,-,0,0
COc1ccc(CCNC(=O)C2CCN(c3ncnc4c3nc3n4CCCCC3)CC2)c(OC)c1,-,-,-,-,-,0
Cc1ccc(-n2ncc3c(N4CCCCC4)ncnc32)cc1,-,-,-,-,-,0
COc1ccc(C(c2nnnn2C(C)(C)C)N2CCN(C)CC2)cc1OC (centres undefined),0,0,0,0,0,0
O=C1C(=O)N(CCO)C(c2ccccc2[N+](=O)[O-])/C1=C(\O)c1ccccc1 (centres undefined),0,0,0,0,0,0
COc1ccc(N2CCN(c3ncnc4c3[nH]c3ccccc34)CC2)cc1,0,0,?,?,0,0
O=C(c1cnn(Cc2ccccc2)c1)N1CCN(S(=O)(=O)/C=C/c2ccccc2)CC1,-,-,0,?,-,0
Cc1cc(Cl)ccc1Nc1ncnc2onc(C)c12,-,-,-,-,-,0
Cc1cc(C)c(NC(=O)C2CCN(C(=O)N3CC(C)Oc4ccc(Cl)cc43)CC2)c(C)c1 (centres undefined),-,-,-,-,-,0
O=C1c2ccccc2C(=O)N1CCC1=CCCCC1,88.6,40.6,0,-,0,0
Cc1c(Cl)cccc1NC(=S)/C(=C(\[O-])c1ccc(Cl)s1)[n+]1ccccc1,0,0,0,0,0,0
SMILES,Shiga inhibitor,Cycloheximide cs,Pf growth 96h,Pf growth 48h,NS1 function inh,Sm TGR block
CCC(C)(C)NC(=O)C(c1ccc(O)cc1)N(CCOC)C(=O)CCC(=O)Nc1nccs1 (centres undefined),0,0,0,2.94µM,0,0
O=C(C1CCC1)N1CCc2cc(S(=O)(=O)NCc3ccco3)ccc21,0,35,0,0,0,0
O=C(NCC(c1cccs1)S(=O)(=O)c1ccccc1)c1ccc(C(F)(F)F)cc1 (centres undefined),-,-,-,-,-,0
COc1ccc(-c2nc3ccccc3n2Cc2ccc(Cl)cc2)cc1,-,-,-,-,-,0
CCc1c(C)nc2cc(-c3ccc(OC)c(OC)c3)nn2c1N1CCCC1,0,0,0,13µM,0,0
O=C(Nc1cc2c(cc1Cl)OCCCO2)c1ccc(F)cc1,114,89,0,0,0,0
